Among the test systems are NCI-H23 lung; NCI-H226 lung; NCI-H322M lung; HOP-62 NSCLC; NCI-H460 lung; HOP-92 NSCLC; NCI-H522 lung; A549/ATCC NSCLC; 786-0 renal; COLO 205 colon; DU-145 prostate; K-562 leukemia; MALME-3M melanoma; MDA-MB-231 breast; RXF 393 renal; SF-268 CNS; SF-295 CNS; SF-539 CNS; UACC-257 melanoma; M14 melanoma.
Holding throughout (experiment): NCI-60 one-dose screen, 48 h (100 = growth as untreated, 0 = no growth, -100 = all killed)
Conditions in all cases: 10 µM unless noted

The panel holds about 83,000 compounds, 20% with a hit somewhere; the sample as a whole holds those more often.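 96-well plates, one dose, 48 hours. Percent growth reported; active if below 10.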 Values without a mark were called inactive. Active and inactive are the calls of the source.

For the molecule `Cc1ccnc2c(OCc3ccccc3)cccc12`, the growth with NCI-H23 lung was 93.5%; in the experiment with NCI-H226 lung, 81.9%; in the experiment with NCI-H322M lung, 76.4%; with HOP-62 NSCLC, 106%; with NCI-H460 lung, 86.1%; in the experiment with HOP-92 NSCLC it was 53.4%. The growth is 105% with NCI-H522 lung; 93.5% in the experiment on A549/ATCC NSCLC; 96.1% in the experiment on 786-0 renal; 113% in the experiment with COLO 205 colon; 97.1% in the experiment on DU-145 prostate; 99.2% with K-562 leukemia. Moreover, the growth in the experiment on MALME-3M melanoma was 84.4%; in the experiment with MDA-MB-231 breast, 72.1%; in the experiment on RXF 393 renal, 95.1%; in the experiment on SF-268 CNS, 92.5%; with SF-295 CNS, 89.9%; in the experiment on SF-539 CNS, 104%. For the same molecule, the growth with UACC-257 melanoma is 115%; with M14 melanoma it was 93.4%.

On to `Nc1ccccc1NC(=O)c1ccc(CN2CCC/C(=C\c3ccccn3)C2=O)cc1`, for which the growth was 29.3% in the experiment on NCI-H23 lung; 52.8% in the experiment with NCI-H226 lung; 39.8% with NCI-H322M lung; 41.8% in the experiment on HOP-62 NSCLC; 17.9% in the experiment with NCI-H460 lung; 46% in the experiment on HOP-92 NSCLC. Also, the growth was 21.1% in the experiment on NCI-H522 lung; 26.2% in the experiment on A549/ATCC NSCLC; 44.5% in the experiment with 786-0 renal; 1.53% (active) in the experiment on COLO 205 colon; 45.9% in the experiment on DU-145 prostate; 9.55% (active) with K-562 leukemia. The growth in the experiment with MALME-3M melanoma is 20.9%; in the experiment with MDA-MB-231 breast, 45.3%; with RXF 393 renal, 2.96% (active); with SF-268 CNS, 25%; in the experiment with SF-295 CNS it was -2.97% (active); in the experiment on SF-539 CNS it was 27.4%. In addition, the growth was 26.3% with UACC-257 melanoma and 12.3% in the experiment on M14 melanoma.

Regarding `N=C(N)c1ccc(S(N)(=O)=O)cc1`, the growth is 93.6% in the experiment with NCI-H23 lung; 101% in the experiment with NCI-H226 lung; 96.2% with NCI-H322M lung; 87.1% in the experiment with HOP-62 NSCLC; 113% in the experiment with NCI-H460 lung; 93.6% in the experiment with HOP-92 NSCLC. In addition, the growth is 91.8% in the experiment with NCI-H522 lung; 91.9% in the experiment with A549/ATCC NSCLC; 90.8% in the experiment with 786-0 renal; 122% in the experiment on COLO 205 colon; 104% in the experiment on DU-145 prostate; 106% in the experiment on K-562 leukemia. Moreover, the growth was 87.6% in the experiment with MALME-3M melanoma; 110% in the experiment with MDA-MB-231 breast; 66.7% in the experiment with RXF 393 renal; 96.1% with SF-268 CNS; 98.8% in the experiment with SF-295 CNS; 129% in the experiment with SF-539 CNS. Besides, the growth with UACC-257 melanoma is 93%; in the experiment on M14 melanoma, 94.7%.

For the molecule `Cc1cc2nc3c4cc([N+](=O)[O-])cc([N+](=O)[O-])c4n(CCN(C)C)c3nc2cc1C`, the growth is 77.7% with NCI-H23 lung; 84.1% in the experiment on NCI-H226 lung; 72.2% in the experiment on NCI-H322M lung; 64.7% with HOP-62 NSCLC; 65.4% in the experiment with NCI-H460 lung; 80.7% with HOP-92 NSCLC. Also, the growth in the experiment with NCI-H522 lung is 70.6%; with A549/ATCC NSCLC, 73.5%; in the experiment on 786-0 renal, 80.4%; with COLO 205 colon, 71.1%; with DU-145 prostate it was 92.1%; in the experiment on K-562 leukemia it was 62.3%. The growth in the experiment on MALME-3M melanoma was 76.5%; with MDA-MB-231 breast, 77.2%; in the experiment with RXF 393 renal it was 58.3%; in the experiment with SF-268 CNS, 74.1%; in the experiment with SF-295 CNS it was 62.9%; in the experiment with SF-539 CNS it was 76.5%. Further, the growth with UACC-257 melanoma is 107%; in the experiment with M14 melanoma, 80.1%.

As for `N=C(N)N=Nc1ccc(O)cc1`, the growth in the experiment with NCI-H23 lung is 68% [100 µM]; in the experiment with NCI-H226 lung, 73.5% [100 µM]; in the experiment on NCI-H322M lung it was 80.2% [100 µM]; with HOP-62 NSCLC, 76.9% [100 µM]; in the experiment on NCI-H460 lung it was 84.1% [100 µM]; in the experiment with HOP-92 NSCLC, 84% [100 µM]. Moreover, the growth in the experiment on NCI-H522 lung is 37.7% [100 µM]; with A549/ATCC NSCLC, 93.3% [100 µM]; with 786-0 renal, 28.9% [100 µM]; in the experiment with COLO 205 colon, 57.2% [100 µM]; in the experiment on DU-145 prostate it was 80.4% [100 µM]; in the experiment with K-562 leukemia, 17% [100 µM]. Moreover, the growth in the experiment with MALME-3M melanoma is 85.2% [100 µM]; with MDA-MB-231 breast, 103% [100 µM]; in the experiment on RXF 393 renal, 20.8% [100 µM]; in the experiment on SF-268 CNS, 77.5% [100 µM]; in the experiment on SF-295 CNS it was 8.54% [100 µM] (active); in the experiment with SF-539 CNS, 15.2% [100 µM]. Also, the values for the growth in the experiment on UACC-257 melanoma and in the experiment with M14 melanoma were 95.6% [100 µM] and 81.6% [100 µM], respectively.

In the case of `COc1ccc2c(c1)c(-c1nc(-c3c[nH]c4ncccc34)cs1)cn2CCCN1CCCCC1`, the growth with NCI-H23 lung was 73.1%; in the experiment with NCI-H226 lung it was 70.8%; with NCI-H322M lung, 56.4%; with HOP-62 NSCLC, 37.4%; in the experiment on NCI-H460 lung, 5.78% (active); in the experiment on HOP-92 NSCLC, 24.9%. Also, the growth in the experiment with NCI-H522 lung was 67.6%; with A549/ATCC NSCLC it was 41.3%; in the experiment on 786-0 renal it was -75.1% (active); in the experiment with COLO 205 colon, -74.9% (active); in the experiment on DU-145 prostate, 46.1%; in the experiment with K-562 leukemia it was -58.8% (active). Besides, the growth with MALME-3M melanoma was -70.9% (active); in the experiment with MDA-MB-231 breast, 29.3%; with RXF 393 renal, 35.9%; with SF-268 CNS, 52.7%; with SF-295 CNS, 68.2%; with SF-539 CNS it was -63.6% (active). Also, the growth with UACC-257 melanoma is 71.8%; in the experiment with M14 melanoma it was -84.1% (active).

In the case of `COc1cc(OC)c2c(c1)c1nc3cc(C)c(C)cc3nc1n2CCN(C)C`, the growth in the experiment with NCI-H23 lung is 91.3%; in the experiment on NCI-H226 lung, 90.5%; in the experiment on NCI-H322M lung, 87.1%; with HOP-62 NSCLC, 79.4%; with NCI-H460 lung, 84.8%; with HOP-92 NSCLC it was 81.7%. The growth was 79.2% with NCI-H522 lung; 80.4% in the experiment on A549/ATCC NSCLC; 83.9% in the experiment on 786-0 renal; 74.9% in the experiment with COLO 205 colon; 90.2% in the experiment with DU-145 prostate; 78.3% with K-562 leukemia. The growth with MALME-3M melanoma is 80.9%; with MDA-MB-231 breast, 79.5%; with RXF 393 renal, 96.2%; in the experiment on SF-268 CNS, 93.7%; in the experiment on SF-295 CNS, 90.2%; in the experiment with SF-539 CNS, 86%. Further, the growth is 94.9% with UACC-257 melanoma and 84.2% in the experiment with M14 melanoma.

For `CCC(CC)C(=O)OC(C)COc1ccc(C(C)(C)C)cc1` (stereo not given), the growth was 105% in the experiment on NCI-H23 lung; 100% in the experiment on NCI-H226 lung; 109% in the experiment with NCI-H322M lung; 103% in the experiment with HOP-62 NSCLC; 106% in the experiment on NCI-H460 lung; 92.6% in the experiment with HOP-92 NSCLC. Besides, the growth in the experiment on NCI-H522 lung is 70.5%; in the experiment with A549/ATCC NSCLC, 69.2%; in the experiment on 786-0 renal, 97.4%; in the experiment with COLO 205 colon, 124%; in the experiment on DU-145 prostate, 106%; in the experiment with K-562 leukemia it was 87%. Also, the growth is 94.5% in the experiment with MALME-3M melanoma; 108% with MDA-MB-231 breast; 113% in the experiment with RXF 393 renal; 99.1% in the experiment on SF-268 CNS; 106% with SF-295 CNS; 109% with SF-539 CNS. Besides, the growth with UACC-257 melanoma is 66.7%; in the experiment with M14 melanoma it was 96%.

The record behind these values is PubChem BioAssay (NCI).
